Experimental data: PubChem BioAssay AID1903 (Southern Research Specialized Biocontainment Screening …, 2009)
Several values for one entry are separate records, joined by “and”; a condition that tells them apart may be missing. Equal values may be shown once. Out of some 310,000 compounds screened, about 1,200 (0.39%) were called active. The rule behind the calls is not given here. The list is a sample of the results. Entries with a potency or affinity are not part of this list.

biological target: Large T antigen (Simian virus 40) (UniProt P03070); assay: TAg ATPase/helicase activity blockers – biochemical (AID 1903); settings: SV40 large T antigen ATPase/helicase inhibition assay; at 20 µM; active compounds read high
Sequence (P03070 whole entry, looked up): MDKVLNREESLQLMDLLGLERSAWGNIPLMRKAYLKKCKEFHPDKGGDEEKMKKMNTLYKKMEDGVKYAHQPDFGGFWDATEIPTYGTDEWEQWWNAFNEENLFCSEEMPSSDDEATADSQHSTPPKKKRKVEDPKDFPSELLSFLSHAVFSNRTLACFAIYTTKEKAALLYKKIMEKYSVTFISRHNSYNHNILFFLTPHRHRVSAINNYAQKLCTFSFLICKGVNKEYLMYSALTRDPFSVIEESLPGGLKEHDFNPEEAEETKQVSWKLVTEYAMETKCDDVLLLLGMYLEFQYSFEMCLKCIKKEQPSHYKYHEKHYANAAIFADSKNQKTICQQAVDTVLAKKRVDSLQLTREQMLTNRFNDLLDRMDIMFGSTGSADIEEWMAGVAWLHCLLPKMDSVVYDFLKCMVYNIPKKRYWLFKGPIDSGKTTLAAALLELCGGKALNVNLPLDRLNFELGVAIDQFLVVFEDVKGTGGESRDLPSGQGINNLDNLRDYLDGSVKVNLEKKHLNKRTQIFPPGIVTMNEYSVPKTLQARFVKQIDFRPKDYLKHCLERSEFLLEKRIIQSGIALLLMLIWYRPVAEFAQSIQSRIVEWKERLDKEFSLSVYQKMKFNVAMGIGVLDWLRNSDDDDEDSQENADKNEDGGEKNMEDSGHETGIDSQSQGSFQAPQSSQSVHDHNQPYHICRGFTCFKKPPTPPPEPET

inhibition, inactive:
Cc1[nH]c(=O)[nH]c(=S)c1C(=O)Nc1ccc(Cl)c(Cl)c1 -9.05%
CC1(C(=O)O)CCC(C(=O)Nc2ccc(F)cc2)C1(C)C (stereo not given) 17.4%
O=C1c2ccccc2S(=O)(=O)N1CCOc1ccc(F)cc1 6.69%
CCOc1ccc(CCNC(=O)COC(=O)C2=NNC(=O)CC2)cc1OCC 12.5%
COc1ccc2c(c1)C1CC(C)(NC(=O)C1S(=O)(=O)c1ccc(F)cc1)O2 (stereo not given) 22.9%
CCOC(=O)c1ccccc1NC(=O)c1cccc2c1C(=O)N(C1CCN(C(=O)OCC)CC1)C2 5.81% and 1.24%
COc1ccc(CN(CCN(C)C)c2ccccn2)cc1 11.2% and 4.35%
CC[N+](C)(C)CCN(Cc1ccc(Cl)cc1)c1ccccn1 19.1%
O=c1[nH]cc(N(CCO)CCO)c(=O)[nH]1 15.6%
O=C(/C=C/c1ccccc1)OCC(=O)N1CCN(c2ccccc2)CC1 8.9%
Cc1onc(C(=O)NCc2cccs2)c1[N+](=O)[O-] -0.94%
NC1=NC(=O)CC(C(=O)NCCc2ccccc2)S1 (stereo not given) 13.9%
N#CC(C(=O)Nc1ccc(Cl)cc1)=C1Nc2ccccc2N1 -0.845%
C/C(Nc1ccc(Cl)cc1)=C(/C#N)C(N)=O -6.59%
CCc1cc(C(=O)c2ccccc2OC)c(N)s1 12.7%
COC(=O)/C=C/c1ccc2c(c1)OCO2 -5.42%
CCCCOC(=O)/C=C/c1ccc(OC(=O)OC)c(OC(=O)OC)c1 15.3%
CCOc1ccc(NC(=S)N(Cc2ccc(Cl)cc2)Cc2ccco2)cc1 2.54%
O=C(CS(=O)(=O)Cc1ccccc1)N1CCc2ccccc2C1 9.06%
NN1C(=O)/C(=C\c2ccco2)SC1=S 45.2%
O=C1N=C(N2CCN(c3ccccc3)CC2)S/C1=C/c1ccco1 12.4%
O=C1N=C(N2CCCC2C(=O)O)S/C1=C\c1ccco1 (stereo not given) 3.04%
O=C(CN1C(=O)S/C(=C\c2ccc(O)cc2)C1=O)c1ccccc1 16.6%
Cc1ccc(N=C2NC(=O)/C(=C/C=C/c3ccco3)S2)cc1 21.2%
CCCSC1=N/C(=C\C=C\c2ccco2)C(=O)S1 73%
O=C1N=C(N2CCN(c3ccccc3)CC2)S/C1=C\c1ccco1 31.4%
O=C1/C(=C\c2ccc(O)cc2)SC(=S)N1Cc1ccccc1 7.6%
COc1ccccc1-c1noc(CCCC(=O)NC2CCCCC2)n1 29.8%
Cc1cc(C=O)c(C)n1-c1ccc(N2CCOCC2)c([N+](=O)[O-])c1 5.88%
O=C(COC(=O)c1nc(Cl)ccc1Cl)NCCc1ccccc1 -0.66%
CCc1ccc(/C=C2/Sc3ccccc3N(CC(=O)NCC3CCCO3)C2=O)cc1 (stereo not given) 3.57%
Cc1ccc(NC(=O)N2CCC(C(=O)c3ccc(F)cc3)CC2)cc1 3.7%
CCOC(=O)Cn1c(=NC(=O)CN2C(=O)CCC2=O)sc2cc(S(N)(=O)=O)ccc21 11.6%
COc1ccc(C(CNc2ccc(S(=O)(=O)N3CCCC3)cc2[N+](=O)[O-])N2CCCC2)cc1 (stereo not given) 0.85%
O=C(C1CCCN(Cc2ccccc2F)C1)N1CCCC1 (stereo not given) -1.92%
CC1CN(c2nc3c(c(=O)n(C)c(=O)n3C)n2Cc2c(Cl)cccc2Cl)CC(C)O1 (stereo not given) -0.38%
CN(C)S(=O)(=O)c1cccc(NC(=O)COC(=O)COc2ccccc2[N+](=O)[O-])c1 8.43%
CC(=O)C1=C(C)Nc2ncnn2C1c1cccc(Br)c1 (stereo not given) 4.82%
Cn1c(C(=O)NCCOc2ccccc2Cl)cc(=O)n(C)c1=O 3.15%
CC(C)(O)[C@H]1Cc2cc3ccc(=O)oc3cc2O1 -9.56%
COc1cc2c(cc1/C=C/C(=O)O)OC(C)C2 (stereo not given) -5.46%
CCCc1ccc(S(=O)(=O)N/N=C\c2ccc3c(c2)OCO3)cc1 10.3%
Cc1ccc(S(=O)(=O)NCC(=O)Nc2cccc([N+](=O)[O-])c2)cc1 1.03%
Cc1onc(-c2c(Cl)cccc2Cl)c1/C(N)=N/OC(=O)C(C)(C)C 7.65%
CC[C@H](C)/C=C(C)/C=C/C1=CC2=CC(=O)[C@]3(C)OC(=O)[C@@H](C(C)=O)[C@@H]3C2=CO1 18%
CCC(C)/C=C/C1=CC2=C(Cl)C(=O)C3(C)OC(=O)C(C(=O)C(C)C(C)O)C3C2=CO1 (stereo not given) 12.9%
COC(=O)CCC(=O)OC1(C)C(=O)C2=COC(c3ccc(OC)cc3)=CC2=C(Br)C1=O (stereo not given) 50.8%
O=C(CSc1nc(-c2ccccc2)c(-c2ccccc2)o1)N1CCOCC1 4.01%
O=C(CNC(=O)c1ccc(Cl)cc1Cl)OCc1nnc(-c2ccccc2)o1 15.1%
CC1(C)CC(=O)c2sc(NC(=O)C3COc4ccccc4O3)nc2C1 (stereo not given) 4.75%
O=C(C1CCN(S(=O)(=O)c2cccs2)CC1)N1CCCCC1 13.9%
Cc1cc(C)c2c(CN3CCCCC3)cc(=O)oc2c1 20.4%
Cc1cc(C)c2c(CN3CCN(C)CC3)cc(=O)oc2c1 -0.86%
COC1CCN(C(=O)CC2C(=O)NCCN2CC(C)(C)C)CC1 (stereo not given) -3.7%
O=C(CC12CC3CC(CC(C3)C1)C2)Nc1nncs1 12.5%
COc1ccc(NC(=O)CCc2c(C)nc3nc(C)nn3c2C)cc1 -3.06%
O=C(c1cc2ccccc2oc1=O)N1CCN(S(=O)(=O)c2ccccc2)CC1 18.2%
O=C1NN(c2ccccc2)C(=O)/C1=C\c1ccc2c(c1)OCO2 18%
O=C1NC(=S)N/C1=C/c1cc2c(cc1[N+](=O)[O-])OCO2 3%
O=C(CCN1C(=O)/C(=C/C=C/c2ccccc2)SC1=S)Nc1nc2ccccc2s1 9.79%
Cc1ccccc1NC(=O)c1ccc2c(c1)CCN2S(C)(=O)=O 11.3%
CCC(C)n1c(SCC(=O)/C(C#N)=C(\C)N)nc2ccccc2c1=O (stereo not given) 7.34%
C/C(=C\c1ccccc1)C(=O)Nc1nc2ccc([N+](=O)[O-])cc2s1 8.41%
Cc1cccc(/C=N/n2c(C)nnc2C)c1 10.3%
CC(/C=N/n1c(-c2cccnc2)n[nH]c1=S)=C\c1ccco1 31.8%
CC(=C/c1ccccc1)/C=N/n1c(-c2ccncc2)n[nH]c1=S 19%
S=c1[nH]nc(-c2n[nH]c3c2CCC3)n1/N=C/C=C/c1ccccc1 20.8%
S=c1[nH]nc(-c2ccco2)n1/N=C/c1ccc(Cl)cc1 31%
S=c1[nH]nc(-c2ccncc2)n1/N=C/c1cccc(Cl)c1 29.1%
Clc1ccccc1CN1CCN(/N=C/C=C/c2ccco2)CC1 15.9%
Cc1ccc(/C=N/n2c(C)nnc2C)cc1 19.4%
COC(=O)c1cn(NC(=O)CC2CCCCC2)c(=O)c2ccccc12 1.58%
O=c1[nH]cnc2onc(-c3ccc(F)cc3)c12 34%
O=[N+]([O-])c1cccc2nc(-c3ccccc3)c(-c3ccccc3)nc12 1.39%
CCCCOc1ccc(C(=O)NCc2ccccn2)cc1 -4.84%
COc1ccc(C(=O)NC(=S)NC(C)c2ccccc2)cc1 (stereo not given) 5.22%
Cc1ccc(C)c(N2CCN(CCCNC(=O)CCn3c(=O)c4cccn4c4cccnc43)CC2)c1 15.1%
Cc1cc(C(C)(C)C)ccc1OCC(=O)N/N=C\c1c(C)n(C)n(-c2ccccc2)c1=O -3.36%
COc1ccc(CN2CCC(n3nccc3NC(=O)CCOc3ccccc3)CC2)cc1C 5.92%
O=C(NCc1ccco1)c1csc2c1CCCCC2 1.56%
Cc1cc(C)cc(CSCC(=O)N/N=C/c2ccc(OCC(=O)NCc3ccco3)cc2)c1 10.9%
CC(/C=N/n1c(-c2ccco2)n[nH]c1=S)=C\c1ccco1 28.2%
Cc1ccsc1/C=N/n1c(-c2ccncc2)n[nH]c1=S 25.6%
CC(/C=N/n1c(-c2ccc(C)cc2)n[nH]c1=S)=C\c1ccco1 19.5%
CC(/C=N/n1c(-c2ccc(Cl)cc2)n[nH]c1=S)=C\c1ccco1 22.6%
Cc1ccsc1/C=N/n1c(-c2ccccc2)n[nH]c1=S 18.6%
CC(/C=N/n1c(-c2ccccc2)n[nH]c1=S)=C\c1ccco1 33.1%
CCOc1ccccc1NC(=S)NCCc1ccc(F)cc1 2.66%
O=C(CS(=O)(=O)c1ccc(F)cc1)Nc1nnc(-c2cccs2)o1 28.3%
COc1ccc(OC(=O)COc2ccc(Cl)cc2)cc1 21.7%
Cc1cccc(NC(=S)N2CCN(c3ccccn3)CC2)c1 7.16%
COC(=O)C1=NNC2(C)C(=O)N(c3ccc(C)cc3)C(=O)C12 (stereo not given) 1.54%
CCc1c(C)c(C#N)c2nc3ccccc3n2c1Cl -5.75%
Cc1cc(C(C)C)n2c(nc3ccccc32)c1C#N 3.46%
CCc1ccc(N(C(=O)CNC(=O)c2ccco2)C(C(=O)NC2CCCC2)c2cccnc2)cc1 (stereo not given) 12.2%
